From PubChem BioAssay
Pf growth 96h = Primary qHTS for delayed death inhibitors of the malarial parasite plastid, 96 hour incubation. P. falciparum luciferase reporter growth, 96 h. Potency, µM (titrated, usually from 28.7 µM), inactives show at the top dose activity change, negative = inhibition, usual class: inhibitors. hit rate 6.9% among 320,000. AID 504834, 2011; further: potency means the concentration at half of the fitted maximal effect; on the % scale 0 is the no-effect control and ±100 the full control effect
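Two parasite generations (96 h, 37 C, 5% CO2) of compound exposure in infected erythrocytes (0.05% parasitemia, 2% hematocrit). Luciferase-reporter P. falciparum; decreased luminescence indicates inhibited growth, aimed at apicoplast-acting delayed death.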
HCV inhibitor = qHTS Assay for Inhibitors of Hepatitis C Virus (HCV) | Huh7.5.1 HCVcc-Cre infection, luciferase reporter, 44 h | Potency, µM (series often up to 41.8 µM), for inactives: at the highest dose activity change, negative = inhibition, usual class: inhibitors | hit rate 3.4% among 340,000; further: potency means the concentration at half of the fitted maximal effect; on the % scale 0 is the no-effect control and ±100 the full control effect
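Antiviral activity was scored by luciferase reporter output from cells infected with HCVcc-Cre (~0.5 moi) in presence of compound, 44 h infection period, cells seeded 1,000/well 4 h prior.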
Pf growth 48h = Primary qHTS for delayed death inhibitors of the malarial parasite plastid, 48 hour incubation. hit rate 5.9% among 310,000. Potency, µM (series often up to 28.7 µM), without a hit: at the top dose activity change, negative = inhibition, hits mostly inhibitors. P. falciparum luciferase growth in erythrocytes, 48 h; further: potency means the concentration at half of the fitted maximal effect; on the % scale 0 is the no-effect control and ±100 the full control effect
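Firefly luciferase activity from engineered P. falciparum reports growth; inhibitors lower the luminescent signal. Cultures contained 2% hematocrit erythrocytes at 0.1% final parasitemia.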
HCMV inh = qHTS Assay for inhibitors of the human cytomegalovirus (HCMV); HFF cells, HCMV-luciferase reporter, 72 h; active compounds read low; activity change, negative = inhibition, % at 57.5 µM; hit rate 4.5% among 410,000; AID 1259415, 2018; in the data active means activity change below about -60%; inconclusive means no clear call, values can overlap the other calls; inactive means above about -39%; further: on the % scale 0 is the no-effect control and ±100 the full control effect
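HFF cells seeded 16 h at 37C, treated with compounds, infected with luciferase-reporter HCMV at MOI 1 PFU/cell; luciferase read at 72 h post infection, normalized to buffer-only and Salinomycin controls.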
Shiga toxin inh = A qHTS for Small Molecule Inhibitors of Shiga Toxin; Vero cells, Shiga toxin protein synthesis inhibition reporter; inhibition, % at 38.7 µM; hit rate 9.2% among 290,000; AID 2315, 2010; in the data active means inhibition mostly above about 28%, no sharp cut-off; inactive means mostly below about 43%; further: 0% is about no effect
Cycloheximide cs = Cycloheximide Counterscreen for Small Molecule Inhibitors of Shiga Toxin; cell reporter, cycloheximide protein synthesis inhibition counterscreen; max response, %; hit rate 12% among 300,000; AID 2314, 2010; in the data active means max response mostly above about 13%, no sharp cut-off; inactive means mostly below about 14%; further: read at 38.3 µM for the half of the compounds with a filed dose; 0% is about no effect
* marks the source's active call; other numbers are inactive results; ? = inconclusive; nt = no result given; [ ] = another dose, or the depositor's remark. The list is not random: actives were taken first. Their share in the collection is about 21%. Unless noted, the call rests on the fitted dose curve; in most records, active means well fitted inhibition curve with a large enough effect; inconclusive means small, poorly fitted or top-dose-only effect, or another doubt; inactive means no such curve, though single readings can be large or run the other way.

SMILES	Pf growth 96h	HCV inhibitor	Pf growth 48h	HCMV inh	Shiga toxin inh	Cycloheximide cs
Cc1cccc(N2CCN(c3ncnc4c3nc3n4CCCCC3)CC2)c1C	nt	nt	nt	-28	nt	nt
CCCC(=O)C1=C(c2ccc(C)c(C)c2)N(C(=O)CCC)n2c(CC)nnc2S1	nt	nt	nt	-76*	nt	nt
Cc1ccc2c(CN(C)Cc3cccc(F)c3)cc(=O)oc2c1	82%	-13%	100%	75	88*	30*
CCOc1ccc(CNC(=O)C2CCN(c3nc4ccccc4nc3C(F)(F)F)CC2)cc1OC	nt	nt	nt	-2	nt	nt
CN(C)S(=O)(=O)c1ccc(N2CCCC2)c(C(=O)NNC(=O)c2ccccc2)c1	?	9%	7.4µM*	-23	nt	nt
CCCCCc1cc(O)c2c3c(c(=O)oc2c1)CN(C)CC3	-6%	10µM*	?	-34	-17	1
CCOC(=O)c1cnc2c(C)cc(C)cc2c1Nc1ccc(OCc2ccccc2)cc1	nt	nt	nt	9	nt	nt
COc1ccc(OC)c(C(O)C2CCCCN2)c1 (stereo not drawn)	3.3µM*	7%	?	7	nt	-5
CCN(CC)CCOC(=O)c1ccc(NC(=O)CCCN2C(=O)/C(=C/c3cccs3)SC2=S)cc1	?	nt	5.2µM*	-20	-7	9
OC1(c2ccc(Br)cc2)CCNCC1	nt	?	3%	11	-2	-1
CCOC(=O)c1ccc(NC(=O)CSc2nnc(CNc3ccc(OC)cc3)n2C)cc1	2%[5.75 µM]	3%	6.6µM*	28	-2	13
COc1ccc(NC(=O)C2Cc3c(-c4ccc(Cl)cc4)ccnc3O2)cn1 (stereo not drawn)	nt	nt	nt	-82*	nt	nt
COc1cccc(CNC(=O)Cn2ncn3nc(-c4cccs4)cc3c2=O)c1OC	nt	nt	nt	10	nt	nt
CCOc1ccccc1NC(=O)C1=C(C)Nc2ncnn2C1c1ccccn1 (stereo not drawn)	nt	nt	nt	18	nt	nt
CC(=O)c1sc(N)c(C(=O)OC(C)C)c1C	130%	14µM*	66%	127	24	19*
O=C(c1n[nH]c(=O)c2ccccc12)N1CCN(c2ccccc2)CC1	20%	7%	-4%	13	-8	16
C=C1CCC(O)C/C1=C/C=C1\CCC[C@]2(C)[C@@H]([C@H](C)/C=C/[C@H](C)C(C)C)CC[C@@H]12 (stereo partly drawn)	?	nt	-18%	nt	nt	nt
CC(C)C[C@@H]1COc2cc(F)ccc2S(=O)(=O)N1	nt	nt	nt	4	nt	nt
COc1ccc(Cc2c(C)nn(-c3nc(C)c(C(=O)Nc4cccc(C(C)=O)c4)s3)c2C)cc1	nt	nt	nt	-28	nt	nt
COc1ccc(S(=O)(=O)Nc2ccc(C)c(S(=O)(=O)N3CCOCC3)c2)cc1[N+](=O)[O-]	-6%	?	-9%	-35	nt	nt
N#Cc1ccsc1NC(=O)CN(Cc1ccccc1)Cc1ccccc1	?	-2%	?	-2	13	15
CCOC(=O)C1=C(c2ccccc2)NC(N)=NC1c1ccc(OCc2ccc(Cl)cc2)c(OC)c1 (stereo not drawn)	1.7µM*	?	1.5µM*	-23	30*	11
CCOc1cccc2sc(N(CCN(C)C)C(=O)c3cc4ccccc4cc3OC)nc12	-23%	14µM*	?	-39	-18	-6
Cc1ccc(C(=O)/C=C\C(=O)c2ccc(C)cc2)cc1	-9%	9%	18%	-14	5	-2
Cc1nn(C)c(Cl)c1S(=O)(=O)N[C@@H](c1ccccc1)[C@]1(C)C[C@H]1[C@@H](C)C(=O)Nc1ccc2ccccc2c1	-20%	?	-12%	18	-3	-5
SMILES	Pf growth 96h	HCV inhibitor	Pf growth 48h	HCMV inh	Shiga toxin inh	Cycloheximide cs
On1c(-c2ccccc2)nc2ccc(Cl)cc21	?	-5%	?	48	84*	26
c1ccc(Nc2ccccc2Nc2ccccn2)nc1	20%	-2%	?	-15	6	0
O=C(Nc1ccc2c(c1)OCCO2)c1cc2ccccc2o1	-21%	22µM*	248%	117	88*	24*
Cc1ccc(C(=O)OCC(=O)N2CCCC2)cc1	103%	16%	101%	-17	47*	43*
CCc1ccc(N2C=C(C(=O)OC)C(c3ccc(OC)cc3)C(C#N)=C2N)cc1 (stereo not drawn)	nt	nt	nt	-77*	nt	nt
O=C(CSc1nnnn1-c1ccc(Cl)cc1)Nc1cccnc1Cl	34%	-29%	6%	-71*	7	0
CC(C)(C)S(=O)(=O)c1cnc(-c2ccc(Cl)cc2)nc1N	0%	-28%	49%	69	47*	22*
CN(C)c1ccc(N2C(=NC(=O)C3CCCO3)SC3CS(=O)(=O)CC32)cc1 (stereo not drawn)	73%	13%	31%	-16	21	38*
COc1ccc(C2CC(c3ccc(F)cc3)n3nc(NC(=O)c4ccco4)nc3N2)cc1 (stereo not drawn)	-20%	-25%	5%	-17	10	-2
O=C1N/C(=C\c2ccccc2)c2ccccc21	nt	7.1µM*	123%	120	57*	27*
Cc1ccc(F)c(Cn2cnc3c(cnn3C(C)(C)C)c2=O)c1Cl	?	nt	?	-5	nt	nt
O=C(CCC(=O)N1CCCC(Nc2ccccc2)C1)c1ccc(F)cc1 (stereo not drawn)	11%	-4%	2%	-22	1	-3
COc1cccc(NC(=S)N(Cc2ccc(Cl)cc2)Cc2ccc(C(=O)O)cc2)c1	-21%	8%	15%	-7	-10	-11
COc1cccc(C2c3[nH]c4ccccc4c3C[C@H]3C(=O)N(C)CC(=O)N23)c1 (stereo partly drawn)	7.4µM*	-10%	7.4µM*	14	-4	-1
Cc1cc(N2C(=O)C3CCCN3C2c2cccc(Cl)c2)no1 (stereo not drawn)	4.7µM*	-8%	9%	-8	2	-2
Brc1ccc2ncnc(NCc3ccco3)c2c1	nt	25µM*	9%	-87*	6	13
COCCOc1cc(-n2cccc2)c(Cl)cc1Cl	0%	?	-11%	4	-8	-2
COc1ccc(CCNC(=O)Cc2ccc(NC(=O)N3CCSc4ncccc43)cc2)cc1OC	nt	nt	nt	0	nt	nt
COc1cc(/C=N/NC(=O)c2ccc3c(c2)OCCO3)cc(Br)c1O	1%	-5%	8%	22	41*	32*
CCN(CC(=O)Nc1c(F)cccc1F)C(=O)c1ccc(COc2ccccc2)cc1	4%	-29%	45%	-21	nt	nt
O=C(CSc1nc(O)c(C/C=C/c2ccccc2)c(=O)[nH]1)Nc1cccc(F)c1	nt	nt	nt	0	nt	nt
N#C/C(=C\C=C\c1ccccc1)c1nc(-c2ccc(Cl)cc2)cs1	123%	-12%	96%	-60*	-12	1
Cc1ccc(CCNC(=O)c2ccc(CSCc3ccccc3C)o2)cc1	nt	nt	nt	12	nt	nt
COC(=O)c1ccc(N2C(c3ccsc3)=Cc3cc4c(cc3C2CC(=O)c2ccco2)OCO4)cc1 (stereo not drawn)	nt	nt	nt	-69*	nt	nt
